Myeloid diff 2 – induction of myeloid progenitor differentiation, primary screen, cell-based, flow cytometry, MLPCN library | ER-HoxA9 myeloid progenitors, lysozyme-GFP differentiation | calls only at 10 µM | hit rate 1% among 360,000 | AID 624256, 2012;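 active = normalized GFP-positive differentiation at or above the plate's own cutoff, the solvent-only control mean plus 3 SD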;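 note: cells exposed to compound for four days before flow analysis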
CRFR2-BP ag – agonists of CRF-BP/CRF-R2 complex, primary screen, cell-based, HEK293, calcium dye fluorescence, uHTS. hit rate 0.46% among 350,000. activation, % at 13.2 µM. calcium dye fluorescence (FLIPR); percent of saturating CRF peptide response. AID 588473, 2011. CRF-binding protein / CRF receptor 2 complex (human);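 active = activation of at least 50%, plus an integration ratio under a set limit after plate pattern correction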;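 note: plate controls were neutral control wells without compound for no effect and CRF at EC100 for full effect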
RTF Ca sens inh – cardiac RTF calcium sensitivity inhibitors, primary screen, biochemical, IANBD-TnC fluorescence, EC70 calcium; inhibition, % at 7.15 µM; Troponin I, cardiac muscle (Homo sapiens) + Troponin T, cardiac muscle (Homo sapiens) + …; hit rate 0.12% among 340,000; AID 493244, 2011; IANBD-labeled cardiac RTF, Ca2+ fluorescence;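 active = inhibition above the mean inhibition of all tested compounds plus 3 SD, cut at about 17% in these data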;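 note: assay run at fixed EC70 calcium of 1.6 mM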
cardiac RTF act – cardiac RTF calcium sensitivity activators, primary screen, biochemical, IANBD-TnC fluorescence, EC20 calcium; IANBD-labeled TnC RTF fluorescence at EC20 calcium; 0% EC20 calcium, 100% full calcium; Troponin I, cardiac muscle (Homo sapiens) + Troponin T, cardiac muscle (Homo sapiens) + …; hit rate 0.24% among 340,000; activation, % at 7.2 µM;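 active = activation above the mean over all tested compounds plus 3 SD, cut at about 30% in these data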;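 note: rise in fluorescence read as greater calcium sensitivity of cardiac thin filaments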
CRFR2-BP antag – antagonists of CRF-BP/CRF-R2 complex, primary screen, cell-based, HEK293, calcium dye fluorescence, uHTS; hit rate 0.59% among 350,000; CRF-induced calcium fluorescence; inhibition, % at 11.8 µM;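 active = inhibition of the ligand-induced calcium signal above about 50% at the single tested concentration, limit read from the data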
Myeloid diff CP1 – inducers of myeloid progenitor differentiation, confirmation, cell-based, GFP/Mac1 flow cytometry, cherry pick 01; shares compounds with Myeloid diff 2; ER-HoxA9 myeloid progenitors, GFP/Mac1 double-positive flow; calls only; hit rate 2% among 2,300; AID 651706, 2012;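 active = share of green or green-and-red cells above 9 and 9% in run 1 or 4 and 3% in run 2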
GFP autofluor – flagged as fluorescent in myeloid differentiation counter-screen | hit rate 7.4% among 2,300 | fluorescence response, % (no concentration beside the values) | ER-HoxA9 myeloid progenitors, no estrogen, GFP autofluorescence flow cytometry; vehicle wells 0%, positive control 100% | shares compounds with Myeloid diff 2;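 active = over 5% cells positive for green fluorescent reporter, or over 2% positive for both it and APC stain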;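 note: range taken on the double positive population between DMSO and positive control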
* hit, by the source's call; i = inactive; nt = no result given; + = active, no number. In the library only some 2.2% were active in any assay of this set; here they are far more common.

SMILES	Myeloid diff 2	CRFR2-BP ag	RTF Ca sens inh	cardiac RTF act	CRFR2-BP antag	Myeloid diff CP1	GFP autofluor
O=C(O)c1cccc(Sc2cc(Cl)ccc2C(=O)O)c1	i	-1	-2	-5	0	nt	nt
COc1cccc(C(O)c2nc(-c3ccccc3C)cs2)c1 (stereo not drawn)	+	nt	nt	nt	nt	i	0
COc1cc(-c2ncc3ccccn23)cc(OC)c1OC	+	-3	9	10	28	i	0
CSc1nnc(C)c(/C=C/NOCc2ccc(Cl)cc2)n1	i	1	3	-10	28	nt	nt
Cc1cc(N2CCN(C(=O)c3[nH]c(C(F)(F)F)nc3-c3ccccc3)CC2)c2ccccc2n1	i	nt	nt	nt	nt	i	82*
Cc1noc(C)c1S(=O)(=O)Nc1ccc2c(c1)C(=O)N([C@H](C)CO)C[C@H](C)[C@@H](CN(C)C(=O)NC1CCCCC1)O2	i	-1	1	-1	3	nt	nt
CC(C)(C)C(=O)/C=C1\SCC(=O)N1CC(=O)N1CCN(c2ccccc2)CC1	i	-1	0	-2	-3	i	1
O=[N+]([O-])c1cccc(-c2ccc(/C=N/Nc3nc(N4CCCCC4)nc(N4CCCCC4)n3)o2)c1	i	-1	-12	7	6	nt	nt
COc1ccccc1Nc1c2c(nc3ccccc13)CCC2	+	-1	-8	3	10	i	1
O=C(N/N=C/c1cccnc1)c1cccc(NC(=O)c2ccccc2Cl)c1	+	2	7	-7	11	i	0
CCn1c2ccccc2c2cc(N=C3SC(CC(=O)Nc4ccccc4OC)C(=O)N3C)ccc21 (stereo not drawn)	+	2	6	-5	-2	i	0
Cn1c2ccccc2c(=O)c2c(=O)n(-c3ccccc3)c(C3CCCCC3)nc21	i	-1	-6	0	-19	nt	nt
CCN(CC(=O)NCc1ccc(Cl)cc1)C(=O)CCC(=O)c1ccc(C)cc1	i	-2	-3	-4	-1	nt	nt
CCc1nonc1NC(=O)COc1cc(C)c(Cl)c(C)c1	i	-3	-1	-3	-5	nt	nt
COc1cc2c(cc1N/C=C(\C#N)c1nc(-c3ccc(F)cc3)cs1)oc1ccccc12	+	11	1	-5	-20	i	7.2*
Cn1ccc2c(-c3ccc(C(C)(C)C)cc3)cc3c(c21)C1CCC3O1 (stereo not drawn)	+	nt	nt	nt	nt	+	0
COc1ccc(CCN2CC(C(=O)OCC(=O)N(C)CC(=O)Nc3ccccc3Cl)CC2=O)cc1OC (stereo not drawn)	i	-1	-11	2	2	nt	nt
N#CC1=C(N)Oc2n[nH]c(-c3ccccc3)c2C12C(=O)Nc1ccccc12 (stereo not drawn)	i	-1	6	-4	12	i	0
Cc1nc2ccc(S(=O)(=O)NCC(=O)N3CCC(C)CC3)cc2s1	i	2	7	-15	-8	i	0
COc1ccc(-c2[nH]ncc2N=Nc2ccccc2)cc1	i	0	7	-8	-20	nt	nt
COc1cc(OC)c(C(=O)OCC(=O)Nc2nnc(-c3ccccc3)o2)cc1OC	i	1	-5	-2	-3	nt	nt
CCCCn1c(N)c(N(CCOC)C(=O)COC(=O)C(C)(C)Oc2ccc(Cl)cc2)c(=O)[nH]c1=O	i	1	-14	-6	-9	nt	nt
O=C(NCCO)/C(=C\c1ccc([N+](=O)[O-])o1)NC(=O)c1ccccc1	i	7	-4	-4	-12	i	0
C[C@H](CO)N1C[C@H](C)[C@@H](CN(C)C(=O)Oc2ccccc2)OCc2cn(nn2)CCCC1=O	i	-2	nt	nt	11	i	0
COc1cccc(/C=C2\SC(=S)N(c3cccnc3)C2=O)c1OC	i	0	-10	2	-23	nt	nt
SMILES	Myeloid diff 2	CRFR2-BP ag	RTF Ca sens inh	cardiac RTF act	CRFR2-BP antag	Myeloid diff CP1	GFP autofluor
Cc1cc(C)cc(C(O)c2ncc(-c3ccccc3C)[nH]2)c1 (stereo not drawn)	i	nt	nt	nt	nt	nt	nt
CCC(CC)C(=O)N1CCN(Cc2ccc3c(c2)OCO3)CC1	i	1	-6	3	3	i	2
O=C(Nc1cccc(-c2cscn2)c1)C1CCN(Cc2ccc(CO)o2)CC1	i	1	-2	-7	3	nt	nt
CCn1cc(C(=O)N2CCN(c3ccc([N+](=O)[O-])cc3)CC2)c(=O)c2ccc(C)nc21	+	-1	2	-2	17	i	0
N#Cc1nc(-c2cccs2)oc1NCc1ccco1	i	2	-5	9	6	i	0
CCn1c(SCC(=O)NC2CCCC2)nnc1C(C)C	i	0	-3	1	9	nt	nt
Oc1ccc(Br)cc1-c1ccnn1-c1ccccc1	+	0	-2	4	3	i	0
Cc1ccc(NC(=O)/C(=C\c2cccc(Br)c2)NC(=O)c2ccco2)cc1	i	0	4	3	-10	nt	nt
CC(=O)Nc1cc(-c2cccnc2)cn2c(-c3cccc(C(F)(F)F)c3)cnc12	i	nt	nt	nt	nt	nt	nt
CCOC(=O)c1sc(N)nc1C(F)(F)F	i	-1	1	11	-11	nt	nt
CC1(C(=O)Nc2ccc(F)cc2F)CCN1C(=O)Cc1ccccc1 (stereo not drawn)	i	nt	nt	nt	nt	nt	nt
CCOC(=O)C(NC(C)=O)C(OC(C)=O)c1cccc(N(CCO)CCO)c1 (stereo not drawn)	i	1	-4	2	3	nt	nt
Cc1cc(C)cc(OCc2nc(-c3cccnc3)no2)c1	+	-3	0	-2	37	i	0
CC(C)CC(=O)Nc1ccc(-c2cn3ccsc3n2)cc1	i	1	2	0	-3	nt	nt
O=C(Nc1cccc(C(F)(F)F)c1)c1cc(S(=O)(=O)N2CCCCC2)ccc1N1CCOCC1	i	0	1	1	-8	i	0
CN(C(=O)COC(=O)/C=C/c1ccccc1)C1CCS(=O)(=O)C1 (stereo not drawn)	i	5	nt	nt	-2	nt	nt
N#C/C(C(N)=O)=C1/SC(Cc2ccc(F)cc2)C(=O)N1c1ccccc1 (stereo not drawn)	i	-2	-4	5	5	i	4

Screens deposited in PubChem by several laboratories.
